Here are results for five compounds from PubChem BioAssay.

Active and inactive are the calls of the source. Unless noted, the rule behind the calls is not given here.

A short description of assay [1]: anti-His antibody binders, primary screen, artefact control for SMM control protein annotation, biochemical, small-molecule microarray, 635 nm fluorescence (AID 1128).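 Note: score merges feature fluorescence with signal-to-noise for each printed compound spot.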 Particulars: anti-His Alexa647 antibody binding, higher = more signal.
Assay [2] has as its system Human papillomavirus type 1a E7 protein (residues 1-88). The assay is described as follows: HPV1a E7 small-molecule binders, primary screen, biochemical, small-molecule microarray, residues 1-88, 635 nm (AID 1129). Particulars: small-molecule microarray binding, fluorescence 635 nm; higher = more signal.
Assay [3] concerns the target Focal adhesion kinase 1 (Homo sapiens) (UniProt Q05397). The assay can be described thus: small-molecule microarray binders of FAK, primary screen, biochemical, 635/667 nm fluorescence, BSA, DTT (AID 1130).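 Note: composite of spot emission at 667 nm and signal to noise over triplicate slides.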 As to conditions: PTK2 binding, 635 nm fluorescence, higher = more signal.
For assay [4], the system named is Fibrinogen (Alexa647-labelled). The assay can be described thus: fibrinogen binders on compound microarrays, profiling panel, artefact control for SMM control-protein annotation, biochemical, small-molecule microarray, 635/667 nm fluorescence (AID 1131).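 Note: z-score merges 667 nm fluorescence with per-spot signal-to-noise over triplicate slides.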 As to conditions: fibrinogen-A647 binding fluorescence, higher = more signal.
Assay [5] addresses Follistatin (Homo sapiens) (UniProt P19883). The assay can be described thus: follistatin binders on small-molecule microarrays, primary screen, biochemical, small-molecule microarray, 635/667 nm fluorescence (AID 1132). As to conditions: FST binding, 635 nm fluorescence, higher = more signal.
For assay [6], the target named is Fibroblast growth factor 2 (Homo sapiens) (UniProt P09038). The assay can be described thus: FGF2 binders on small-molecule microarrays, primary screen, biochemical, small-molecule microarray, 635/667 nm fluorescence (AID 1133). Particulars: small-molecule microarray binding, FGF2, fluorescence 635/667; higher = more signal.
Fibroblast growth factor 2 (Homo sapiens), sequence (P09038 whole entry, looked up): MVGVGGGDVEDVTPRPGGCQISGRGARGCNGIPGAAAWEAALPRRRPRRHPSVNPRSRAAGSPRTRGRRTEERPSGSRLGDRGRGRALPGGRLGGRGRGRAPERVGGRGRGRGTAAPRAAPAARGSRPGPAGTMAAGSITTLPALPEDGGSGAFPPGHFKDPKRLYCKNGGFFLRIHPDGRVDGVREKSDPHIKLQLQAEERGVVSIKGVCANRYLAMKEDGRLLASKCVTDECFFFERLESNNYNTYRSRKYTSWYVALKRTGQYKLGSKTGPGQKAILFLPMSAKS
A short description of assay [7]: mitochondrial membrane potential change in A549 cells, profiling panel, cell-based, JC-1 fluorescence, basal, 24 h, 100 nL (AID 1138).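 Note: A549 lung adenocarcinoma cells under basal conditions with no added stimulus; test concentration not given here.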 As to conditions: higher = more signal.
The test system of the next assay is Lefty1. The assay can be described thus: Lefty1 binders on small-molecule microarrays, primary screen, biochemical, small-molecule microarray, 635/667 nm fluorescence (AID 1139). As to conditions: small-molecule microarray binding, fluorescence 635/667; higher = more signal.
Assay [8] has as its system wheat germ agglutinin (Triticum aestivum), Alexa647-labelled. The assay can be described thus: wheat germ agglutinin binders on compound microarrays, profiling panel, artefact control for SMM control-protein annotation, biochemical, small-molecule microarray, 635/667 nm fluorescence (AID 1140).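 Note: score merges 667 nm feature emission with signal to noise over triplicate slides.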 Particulars: WGA-A647 binding, 635 nm fluorescence, higher = more signal.
The target of assay [9] is Luciferin 4-monooxygenase (Photinus pyralis) (UniProt P08659). The assay is described as follows: firefly luciferase enzyme inhibitors, primary screen, biochemical, luminescence, purified enzyme, 2006 set (AID 1141).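 Note: cell-free assay with purified firefly luciferase at 100 ng per well in PBS; test concentration not given here.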 Particulars: SteadyGlo luminescence, 30 min, higher = more signal, called active from +8 up or from −8 down.
Luciferin 4-monooxygenase (Photinus pyralis), sequence (P08659 whole entry, looked up): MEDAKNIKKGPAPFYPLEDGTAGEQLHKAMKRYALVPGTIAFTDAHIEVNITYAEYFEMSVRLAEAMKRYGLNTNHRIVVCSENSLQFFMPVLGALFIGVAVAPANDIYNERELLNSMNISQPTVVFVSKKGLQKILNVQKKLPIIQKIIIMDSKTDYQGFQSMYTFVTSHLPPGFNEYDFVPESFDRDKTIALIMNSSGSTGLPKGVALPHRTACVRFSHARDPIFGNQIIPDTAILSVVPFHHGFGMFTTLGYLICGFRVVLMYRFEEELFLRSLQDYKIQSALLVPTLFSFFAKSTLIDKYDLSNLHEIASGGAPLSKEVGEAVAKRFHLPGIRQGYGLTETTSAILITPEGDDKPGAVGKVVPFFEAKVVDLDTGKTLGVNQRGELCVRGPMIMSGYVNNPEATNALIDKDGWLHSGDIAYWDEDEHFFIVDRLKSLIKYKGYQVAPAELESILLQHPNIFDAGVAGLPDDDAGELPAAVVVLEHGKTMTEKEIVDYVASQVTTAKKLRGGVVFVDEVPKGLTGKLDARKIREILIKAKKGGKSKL
In assay [10] the test system is Wnt5a (protein binding on small-molecule microarray). The assay is described as follows: Wnt5a binders on small-molecule microarray, primary screen, biophysical, 635/667 nm fluorescence (AID 1142).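 Note: fluorescence read at 667 nm with signal to noise per printed feature.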 As to conditions: 635 nm fluorescence, higher = more signal.
A short description of assay [11]: cell viability in Huh7 cells, primary screen, cytotoxicity control for HCV replication inhibitor project, CellTiter-Glo luminescence, basal, 48 h (AID 1143).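 Note: Huh7 hepatoma cells carrying a hepatitis C replication reporter with no stimulus; test concentration not given here.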 Particulars: Huh7 HCV replicon, higher = more signal, called active from +8 up or from −8 down. Background: In ATP-based viability assays light output follows the ATP content of the culture.
A short description of assay [12]: P. aeruginosa biofilm formation inhibitors, primary screen, PAO1 strain, BacTiter-Glo luminescence, LB-PBS (AID 1144). Particulars: 12 h, higher = more signal.
Assay [13] can be described thus: CREB reporter modulators without forskolin, primary screen, cell-based, PC12, CRE-LacZ reporter, unstimulated (AID 1145). Particulars: no forskolin, luminescence, 4.5 h, higher = more signal, called active from +8 up or from −8 down.
Assay [14] can be described thus: CREB reporter modulators under forskolin, primary screen, cell-based, PC12, CRE-LacZ reporter, forskolin-stimulated (AID 1146).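 Note: PC12 cells with 6xCRE LacZ reporter stimulated by forskolin 10 µM; beta-galactosidase reporter signal reflecting CREB driven transcription.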 Particulars: luminescence, 4.5 h, higher = more signal, called active from +8 up or from −8 down.
For assay [15], the target named is Streptavidin (Streptomyces avidinii) (UniProt P22629). The assay can be described thus: streptavidin binders on small-molecule microarray, primary screen, artefact control for SMM compound annotation, biophysical, 635/667 nm fluorescence (AID 1147).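 Note: signal reflects streptavidin binding to arrayed compounds as a control protein.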 As to conditions: streptavidin binding, higher = more signal.
Streptavidin (Streptomyces avidinii), sequence (P22629 whole entry, looked up): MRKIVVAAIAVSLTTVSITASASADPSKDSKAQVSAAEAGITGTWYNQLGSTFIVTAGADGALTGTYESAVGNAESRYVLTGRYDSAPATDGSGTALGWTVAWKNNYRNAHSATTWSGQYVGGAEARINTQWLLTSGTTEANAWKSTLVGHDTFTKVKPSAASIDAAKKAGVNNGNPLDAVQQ
Assay [16] can be described thus: small-molecule binders of probe aInhba, primary screen, biochemical, small-molecule microarray, 635/667 nm fluorescence (AID 1148).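 Note: score merges 667nm spot fluorescence with signal-to-noise for antibody binding to printed compounds.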 Particulars: higher = more signal.
In assay [17] the target is Torsin-1A (Homo sapiens) (UniProt O14656). The assay is described as follows: torsin A binders from cell lysate, primary screen, small-molecule microarray, wild-type, 635/667 nm (AID 1149). As to conditions: COS7 hTOR1A-WT lysate, 635 nm fluorescence, higher = more signal.
Torsin-1A (Homo sapiens), sequence (O14656 whole entry, looked up): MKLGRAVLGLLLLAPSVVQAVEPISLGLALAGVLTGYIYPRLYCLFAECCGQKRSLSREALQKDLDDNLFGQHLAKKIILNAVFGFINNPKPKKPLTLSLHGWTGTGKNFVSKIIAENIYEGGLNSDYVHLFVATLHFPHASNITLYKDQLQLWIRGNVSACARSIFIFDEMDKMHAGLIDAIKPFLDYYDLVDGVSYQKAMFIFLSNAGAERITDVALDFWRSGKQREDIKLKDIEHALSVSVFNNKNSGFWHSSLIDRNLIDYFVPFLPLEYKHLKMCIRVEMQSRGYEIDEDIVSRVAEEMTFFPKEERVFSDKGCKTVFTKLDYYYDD
Assay [18] has the same target. The assay is described as follows: small-molecule binders of mutant TOR1A in lysate, primary screen, cell lysate, small-molecule microarray, COS7 lysate, 635/667 nm fluorescence (AID 1150).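 Note: score pools 667 nm emission and signal to noise measuring lysate protein binding.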 Particulars: COS7 hTOR1A mutant lysate, 635 nm fluorescence, higher = more signal.
In assay [19] the test system is Sonic hedgehog protein (Shh). The assay is described as follows: small-molecule binders of Shh protein, primary screen, biochemical, small-molecule microarray, 635/667 nm fluorescence (AID 1151).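 Note: Shh protein binding to compounds spotted on small-molecule microarray slides; score combines spot fluorescence intensity with signal-to-noise across triplicate slides.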 Particulars: small-molecule microarray binding, 635 nm fluorescence; higher = more signal.

Follistatin (Homo sapiens), sequence (P19883 whole entry, looked up): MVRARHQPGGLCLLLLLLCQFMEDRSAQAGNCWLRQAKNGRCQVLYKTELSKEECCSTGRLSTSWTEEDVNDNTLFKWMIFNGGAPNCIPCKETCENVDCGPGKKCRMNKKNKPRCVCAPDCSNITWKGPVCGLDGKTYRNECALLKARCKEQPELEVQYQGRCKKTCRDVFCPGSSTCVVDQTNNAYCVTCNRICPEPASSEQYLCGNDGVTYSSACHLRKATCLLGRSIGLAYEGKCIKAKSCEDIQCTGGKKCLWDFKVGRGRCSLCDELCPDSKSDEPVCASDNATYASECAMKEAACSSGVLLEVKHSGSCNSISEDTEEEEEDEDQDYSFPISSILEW
Focal adhesion kinase 1 (Homo sapiens), sequence (Q05397 whole entry, looked up): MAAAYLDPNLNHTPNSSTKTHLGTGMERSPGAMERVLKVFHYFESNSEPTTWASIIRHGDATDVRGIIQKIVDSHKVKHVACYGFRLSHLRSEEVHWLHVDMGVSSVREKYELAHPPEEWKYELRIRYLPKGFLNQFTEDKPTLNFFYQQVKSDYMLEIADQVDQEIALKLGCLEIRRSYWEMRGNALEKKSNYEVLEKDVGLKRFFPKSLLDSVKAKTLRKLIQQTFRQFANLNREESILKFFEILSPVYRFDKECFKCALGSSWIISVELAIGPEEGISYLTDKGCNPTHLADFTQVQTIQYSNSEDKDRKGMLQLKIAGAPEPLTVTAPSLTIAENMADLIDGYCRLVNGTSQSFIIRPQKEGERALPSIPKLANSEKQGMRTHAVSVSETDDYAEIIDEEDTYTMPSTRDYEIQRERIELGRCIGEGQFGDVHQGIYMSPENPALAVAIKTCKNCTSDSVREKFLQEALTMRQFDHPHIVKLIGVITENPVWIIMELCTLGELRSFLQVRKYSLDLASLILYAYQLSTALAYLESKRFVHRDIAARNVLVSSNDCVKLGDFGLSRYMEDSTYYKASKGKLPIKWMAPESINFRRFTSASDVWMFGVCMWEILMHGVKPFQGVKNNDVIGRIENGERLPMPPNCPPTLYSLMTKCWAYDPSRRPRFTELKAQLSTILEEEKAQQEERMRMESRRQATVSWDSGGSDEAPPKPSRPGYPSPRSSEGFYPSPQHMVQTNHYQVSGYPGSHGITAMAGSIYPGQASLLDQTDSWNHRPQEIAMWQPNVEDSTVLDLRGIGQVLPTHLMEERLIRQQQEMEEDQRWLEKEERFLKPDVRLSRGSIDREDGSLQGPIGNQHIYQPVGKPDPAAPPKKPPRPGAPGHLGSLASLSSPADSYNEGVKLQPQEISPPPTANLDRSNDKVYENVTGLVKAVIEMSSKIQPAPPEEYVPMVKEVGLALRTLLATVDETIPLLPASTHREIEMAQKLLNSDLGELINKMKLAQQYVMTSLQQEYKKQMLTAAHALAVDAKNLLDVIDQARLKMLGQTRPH

For `C=CC[C@@]12N=C(c3ccc(OCCCO)cc3)O[C@@H]1c1ccccc1N(Cc1ccccc1)C2=O`, the composite z-score in [1] amounted to 2.52; in assay [2] it was 1.17; in assay [3], 0.986; in assay [4], 0.8; in [5] it was 1.55; in assay [6], 1.44. The composite z-score with Lefty1 was 1.55; in assay [8] it was 1.04; in assay [10] it was 0.711; in [15], 0.25; in [16], 0.605; with Torsin-1A (Homo sapiens) [17], 1.19. In addition, the values for the composite z-score (in the assay with Torsin-1A (Homo sapiens) [18]; in [19]) were 0.909 and 2.06, respectively. In addition, the z-score in [7] is -0.379; in [9], -2.6 (inactive); in assay [11], -4.31 (inactive); in assay [12], 0.519 (inactive); in assay [13], 1.1 (inactive); in assay [14], -1.66 (inactive).

Take `COC(=O)Cn1c(C(=O)N(C)C)cc2c1C[C@H]1CN(C(=O)c3ccccc3)[C@@](Cc3ccc(OC)cc3)(C(=O)OC)[C@@H]21`: the composite z-score in [1] was 0.817; in assay [2], 0.845; in assay [3] it was 0.263; in [4], 0.605; in assay [5] it was 0.371; in assay [6], -0.159. For the same compound, the composite z-score with Lefty1 was -0.351; in assay [8], 0.86; in [10] it was 1.09; in assay [15], 0.896; in assay [16] it was 0.438; in the assay with Torsin-1A (Homo sapiens) [17] it was 0.244. Moreover, the results for the composite z-score (with Torsin-1A (Homo sapiens) [18]; in assay [19]) were 0.0985 and -0.333, respectively. Further, the z-score in [7] was 0.834; in [9] it was 0.923 (inactive); in assay [11], -1.99 (inactive); in [12], 0.655 (inactive); in [13], 0.966 (inactive); in assay [14], 0.353 (inactive).

`CN(C)CCCCNC(=O)[C@H]1C[C@H]2C(=O)NCC(=O)N2[C@H]1c1cccc(OCCO)c1`: the composite z-score in assay [1] was 0.465; in [2] it was -0.74; in [3], -0.539; in assay [4], -1.59; in assay [5], 0.991; in [6], 0.817. In addition, the composite z-score is 0.748 in the assay with Lefty1; 0.169 in [8]; 0.133 in [10]; -1.04 in [15]; -0.202 in [16]; 0.0774 with Torsin-1A (Homo sapiens) [17]. The figures for the composite z-score (in the assay with Torsin-1A (Homo sapiens) [18]; in [19]) were -0.0032 and 2.19, respectively. The z-score in [7] was 0.411; in assay [9], 1.59 (inactive); in [11], 0.344 (inactive); in [12], -0.254 (inactive); in assay [13], -0.398 (inactive); in [14], 0.586 (inactive).

On to `C=CCN1C(=O)[C@]2(O[C@H](CCn3cc([C@H](O)c4ccccc4)nn3)[C@@H]([Si](C)(C)c3ccc(OC)cc3)[C@@H]2C)c2cc(N3C(=O)c4cccc5cccc3c45)ccc21`, for which the composite z-score in assay [1] is 0.72; in [2], 0.268; in assay [3] it was 0.33; in [4] it was 0.182; in assay [5] it was -0.167; in assay [6], 0.102. For the same compound, the composite z-score is 0.102 in the assay on Lefty1; 0.453 in [8]; 0.0898 in assay [10]; 0.633 in assay [15]; -0.255 in assay [16]; -0.439 with Torsin-1A (Homo sapiens) [17]. Also, the composite z-score with Torsin-1A (Homo sapiens) [18] was 1.18; in [19], 0.204. Also, the z-score in assay [7] is 1.01; in assay [9], -0.719 (inactive); in [11] it was -6.26 (inactive); in [12], -0.774 (inactive); in assay [13] it was 9.81 (active); in [14], -0.745 (inactive).

For `COCC1=C([C@H](O)CCc2ccccc2)[C@H](CO)n2c(=O)n(-c3ccccc3)c(=O)n2C1`, the composite z-score was -0.507 in assay [1]; -0.364 in assay [2]; -0.044 in assay [3]; -0.325 in [4]; 0.0942 in [5]; 1.08 in assay [6]. Also, the composite z-score in the assay with Lefty1 was -0.0597; in [8], 0.361; in [10], -0.419; in [15], -0.101; in assay [16] it was -0.154; in the assay with Torsin-1A (Homo sapiens) [17], -0.115. Besides, the composite z-score with Torsin-1A (Homo sapiens) [18] was -0.414; in assay [19] it was 0.199. Also, the z-score in assay [7] was -0.152; in assay [9], -1.59 (inactive); in [11], -1.24 (inactive); in assay [12] it was -0.84 (inactive); in assay [13], 0.129 (inactive); in assay [14], -0.2 (inactive).
